Hits are enriched below; roughly 6.5% of the tested compounds scored in any of these assays.
Marburg entry inh: blocks Marburg virus binding to or entry into cells. Marburg virus pseudotyped entry inhibition, cell reporter. Potency, µM (doses to about 37.8 µM), actives largely listed as inhibitors. 300,000 tested, 1.8% active. AID 540276; calls by dose curve; tested in HEK293 cells
LASV entry inh: blocks Lassa virus binding to or entry into cells; Lassa virus pseudotype entry inhibition, cell reporter; Potency, µM (doses to about 37.9 µM), hits mostly inhibitors; 300,000 tested, 1.2% active; calls by dose curve; tested in HEK293 cells; further: nearly all actives have a fitted effect of over 50% in size
Vaccinia mCherry: inhibitors of vaccinia virus infection (mCherry reporter signal); Vaccinia virus mCherry reporter infection, fluorescence; 310,000 tested, 0.63% active; Potency, µM (doses to about 36.5 µM), most hits filed as inhibitors; calls by dose curve; tested in A549 cells; further: nearly all actives have a fitted effect of over 35% in size
FMDV antiviral: foot and mouth disease virus antiviral activity | FMDV antiviral cell-based qHTS | Potency, µM (highest dose often 57.9 µM), usual class: inhibitors | 410,000 tested, 1.2% active | AID 1159524; calls by dose curve; tested in HEK293T cells; further: read-out not given here; nearly all actives have a fitted effect of over 45% in size
HCMV inh: human cytomegalovirus inhibition | activity change, negative = inhibition, % at 57.5 µM | HFF cells, HCMV-luciferase reporter, 72 h; stronger effect = lower value | AID 1259415 | 410,000 tested, 4.5% active; in the data active means activity change below about -60%; inconclusive means no clear call, values can overlap the other calls; inactive means above about -39%
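Compounds were evaluated in HFFs infected with an HCMV luciferase reporter virus (MOI 1 PFU/cell). Luciferase in lysates collected 72 h post infection served as the replication measure.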
VACV Venus inh: inhibitors of vaccinia virus (Venus reporter); 330,000 tested, 0.46% active; Vaccinia virus Venus reporter expression, fluorescence; AID 720580; Potency, µM (titrated, usually from 36.5 µM), hits mostly inhibitors; calls by dose curve; tested in A549 cells; further: nearly all actives have a fitted effect of over 30% in size
Large screens that a line does not name were inactive.

COc1ccc(Nc2nc(N)c(C(=O)c3ccc(OC)cc3)s2)cc1	Marburg entry inh inconclusive, LASV entry inh inconclusive, Vaccinia mCherry 1.78µM
COc1cc(=O)n2c(c1C(=O)N(C)Cc1nonc1C)CCN(C(=O)c1cc(C)ccc1C)CC2	none (no result: Marburg entry inh, LASV entry inh, HCMV inh)
CN(Cc1ccco1)c1cc(-c2ccoc2)ncn1	none (no result: Marburg entry inh, LASV entry inh, Vaccinia mCherry, HCMV inh, VACV Venus inh)
O=C(CN1CCCN(S(=O)(=O)c2ccc(Br)cc2)CC1)Nc1cccc(C(F)(F)F)c1	Marburg entry inh inconclusive
COC(=O)COc1ccc(C2C(C(=O)OC)=C(C)NC3=C2C(=O)c2ccccc23)cc1OC (stereo not given)	HCMV inh -108
COc1cccc(C2=NOC(C(=O)Nc3cc(C)on3)C2)c1 (stereo not given)	HCMV inh -102
COc1ccc2oc(C(=O)c3ccccc3)c(N)c2c1	Marburg entry inh inconclusive, LASV entry inh inconclusive (no result: Vaccinia mCherry, VACV Venus inh)
Cc1ccnc(Nc2nc(-c3c(C)nc4sccn34)cs2)c1	FMDV antiviral inconclusive, HCMV inh -76 (no result: Vaccinia mCherry, VACV Venus inh)
O=C(c1ccco1)N1CCN(c2nc(C3CC3)nc3c2nnn3Cc2ccccc2Cl)CC1	Marburg entry inh inconclusive, LASV entry inh inconclusive, Vaccinia mCherry inconclusive, FMDV antiviral 35.5µM, VACV Venus inh inconclusive
Cc1ccc(S(=O)(=O)NCCSc2nnnn2-c2ccccc2)cc1	none
CCc1c(C)nc2ncnn2c1NCCc1ccc(Cl)cc1	Marburg entry inh inconclusive, LASV entry inh inconclusive, FMDV antiviral 14.1µM, HCMV inh inconclusive
Cn1c(=O)c2c(ncn2CCO)n(C)c1=O	none (no result: LASV entry inh)
CC(=NNC(=S)Nc1ccc(C)cc1)c1ccccn1	Marburg entry inh inconclusive, LASV entry inh inconclusive, Vaccinia mCherry inconclusive, HCMV inh -93.8, VACV Venus inh inconclusive
OC(c1cc(C(F)(F)F)nc2c(C(F)(F)F)cccc12)C1CCCCN1 (stereo not given)	Vaccinia mCherry inconclusive, FMDV antiviral inconclusive, HCMV inh -99, VACV Venus inh inconclusive (no result: Marburg entry inh, LASV entry inh)
O=C(Nc1ccc(N2CCOCC2)cc1)c1ccc(COc2ccccc2)cc1	Marburg entry inh inconclusive, HCMV inh -73
CCn1c(=O)c(C(=O)Nc2ncccc2O)c(O)c2ccccc21	Marburg entry inh inconclusive, Vaccinia mCherry inconclusive
O=C(NC1CCCc2c1cnn2-c1ccc(F)cc1F)c1ccccc1N1CCOCC1 (stereo not given)	Marburg entry inh inconclusive, HCMV inh -75.2
COc1ccc(NC(=O)/C(C#N)=C/c2c(C)nn(-c3ccc(F)cc3)c2Cl)cc1OC	Marburg entry inh inconclusive, LASV entry inh inconclusive, FMDV antiviral 22µM (no result: Vaccinia mCherry, VACV Venus inh)
COc1cc(=O)n2c(c1C(=O)N(C)Cc1cscn1)CCN(C(=O)c1cccc(C)c1C)CC2	none (no result: Marburg entry inh, LASV entry inh, HCMV inh)
Cc1cc(C)c(Cn2c(=O)n(CCCCC(=O)NCc3ccccc3Cl)c(=O)c3ccccc32)c(C)c1	none
CCCSc1ncc(Cl)c(C(=O)Nc2ccc(S(=O)(=O)N3CCCC(C)C3)cc2)n1 (stereo not given)	HCMV inh inconclusive
CN(C)c1ccc(/C=C\C=C/c2ccnc3ccccc23)cc1	none (no result: Marburg entry inh, LASV entry inh, FMDV antiviral, HCMV inh)
CCNc1nc(C#N)nc(N2CCOCC2)n1	none (no result: Marburg entry inh, LASV entry inh, FMDV antiviral, HCMV inh)
O=C(Nc1cccc(NC(=O)c2cccs2)c1)c1ccc([N+](=O)[O-])o1	Marburg entry inh inconclusive, LASV entry inh inconclusive, Vaccinia mCherry inconclusive, HCMV inh -92.3, VACV Venus inh inconclusive
COc1ccc(CCN(C)CC(O)COC(c2ccc(F)cc2)c2ccc(F)cc2)cc1OC (stereo not given)	Marburg entry inh 5.6µM, LASV entry inh inconclusive
COc1ccccc1N1CCN(Cc2ccc(Br)s2)CC1	Marburg entry inh inconclusive, LASV entry inh inconclusive, FMDV antiviral inconclusive, HCMV inh -81 (no result: Vaccinia mCherry, VACV Venus inh)
CNC(=S)N(C)[C@H]1c2c(ccc3ccccc23)OC[C@H]1CO	Vaccinia mCherry inconclusive, HCMV inh -60
C(=Nc1cccnc1)c1ccnc2ccccc12	none (no result: Marburg entry inh, LASV entry inh, FMDV antiviral, HCMV inh)
CCOC1=C(NC(=O)C(C)(C)C)CC(OCC)=C(N2CCOCC2)C1	none (no result: LASV entry inh, Vaccinia mCherry, FMDV antiviral, HCMV inh, VACV Venus inh)
O=C1NC(=O)C(=Cc2ccc(-c3ccccc3[N+](=O)[O-])o2)C(=O)N1	Marburg entry inh inconclusive, FMDV antiviral 35.5µM
CCOc1ccccc1N(CC)C(=O)c1ccc2c(=O)n3c(nc2c1)CCCCC3	Marburg entry inh 8.9µM, HCMV inh inconclusive
COc1ccc(CCNc2ncnc3c2cnn3-c2cc(Cl)ccc2C)cc1	LASV entry inh inconclusive, FMDV antiviral 18µM, HCMV inh -61 (no result: Marburg entry inh)
CCOC(=O)Cn1c(S(=O)(=O)Cc2ccc(F)cc2)nc(-c2ccccc2)c1-c1ccccc1	Marburg entry inh 4.1µM, LASV entry inh 2.6µM, Vaccinia mCherry inconclusive, HCMV inh -78
CNC(=O)CSc1nc(-c2ccccc2)c(-c2ccccc2)o1	none (no result: Vaccinia mCherry, VACV Venus inh)
CC(=O)c1cccc(NC(=O)COC(=O)c2ccccc2OCc2cccc(Br)c2)c1	none (no result: Marburg entry inh, LASV entry inh, FMDV antiviral, HCMV inh)
Cc1ccc(/C=N/NC(=O)c2c(-c3ccccc3)noc2C)c(O)c1	HCMV inh -110 (no result: Marburg entry inh, LASV entry inh, Vaccinia mCherry, FMDV antiviral, VACV Venus inh)
O=C(Nc1cccnc1)c1ccc(Cl)c(S(=O)(=O)N2CCc3ccccc32)c1	HCMV inh inconclusive
CCCCCNC(=O)C(=O)C(=O)c1cc(OC)c(OC)c(OC)c1	none (no result: Marburg entry inh, LASV entry inh, Vaccinia mCherry, FMDV antiviral, VACV Venus inh)
COc1cc(NC(=O)CN2C(=O)C(c3ccc(Cl)cc3)=NC23CCCCC3)cc(OC)c1	Marburg entry inh inconclusive, HCMV inh -92.5
O=C(Nc1ccc(Cl)cc1)N[C@H]1CC[C@@]23CCCN2C(=O)CCC[C@H]3C1Cc1ccccc1 (stereo not given in full)	none (no result: Marburg entry inh, LASV entry inh, Vaccinia mCherry, FMDV antiviral, VACV Venus inh)
COc1cc(OC)c(-c2nnc3n(CCc4ccccc4)c(=O)c4ccccc4n23)cc1OC	none (no result: Marburg entry inh, LASV entry inh, Vaccinia mCherry, FMDV antiviral, VACV Venus inh)
N#C/C(=C\c1ccncc1)C(=O)Nc1ccc(C(=O)O)cc1	HCMV inh -99 (no result: Marburg entry inh, LASV entry inh, Vaccinia mCherry, VACV Venus inh)
Cc1ccc(C(=O)NC(=C(Cl)Cl)S(=O)(=O)c2ccc(Cl)cc2)cc1	FMDV antiviral inconclusive (no result: Marburg entry inh, LASV entry inh, Vaccinia mCherry, VACV Venus inh)
CCN1C(=O)NC(c2cccc(C(F)(F)F)c2)C(C(C)=O)=C1C (stereo not given)	LASV entry inh inconclusive (no result: Vaccinia mCherry, FMDV antiviral, HCMV inh, VACV Venus inh)
Cc1ccc(/C=C2\SC(=S)N(CC3CCCO3)C2=O)o1 (stereo not given)	HCMV inh -85
CCN(CC)S(=O)(=O)c1ccc(NC(=O)CSc2nnc3c(n2)[nH]c2ccccc23)cc1	VACV Venus inh inconclusive (no result: Marburg entry inh, LASV entry inh, FMDV antiviral, HCMV inh)
Cc1onc(-c2c(F)cccc2Cl)c1C(=O)OCC(=O)Nc1cccc(S(=O)(=O)N(C)C)c1	Marburg entry inh 16µM, LASV entry inh inconclusive, Vaccinia mCherry inconclusive, FMDV antiviral inconclusive, HCMV inh -70, VACV Venus inh inconclusive
COCCN(C(=O)Nc1ccc(F)cc1F)c1nc2ccccc2s1	none

Screens deposited in PubChem BioAssay by National Center for Advancing Translational Sciences (NCATS).
